# PubChem BioAssay AID2315 (National Center for Advancing Translational Sciences (NCATS), 2010)
# Out of some 290,000 compounds screened, about 27,000 (9.3%) were called active. Cut-off read from the data, not from the text of the source: active = inhibition mostly above about 28% (no sharp cut-off); inactive = mostly below about 43%. For the sample, actives were picked, then their nearest neighbours and some compounds at random.
# Assay: A qHTS for Small Molecule Inhibitors of Shiga Toxin; note: 0% is about no effect
# Settings: Vero cells, Shiga toxin protein synthesis inhibition reporter; at 38.7 µM, hits give high values
row,Structure (SMILES),inhibition
1,O=C(COc1ccc(-n2cnnn2)cc1)Nc1ccccc1Cl,-8.42% (inactive)
2,CCOc1cc(C2C(C(=O)c3ccco3)=C(O)C(=O)N2Cc2ccccc2)ccc1O (stereo unspecified),-8.41% (inactive)
3,C=C1CCN(Cc2ccc(OC)cc2)S(=O)(=O)c2ccccc21,-5.84% (inactive)
4,Cc1nc(SCC(=O)Nc2cc(C)on2)c2c3c(sc2n1)CCCC3,21.2% (active)
5,Cc1ccc(C(=O)CSc2nc3ccccc3c(=O)n2N)o1,77.2% (inactive)
6,COc1ccc(CC(=O)Nc2c(C(N)=O)oc3ccccc23)cc1,9.35% (inactive)
7,CCCCCOC(=O)NCCOC(=O)Nc1ccc(C(=O)OCC)cc1,-13.5% (inactive)
8,Cc1cc(OC(C)C(=O)Nc2ccc(S(=O)(=O)Nc3onc(C)c3C)cc2)cc(C)c1Cl (stereo unspecified),-8.09% (inactive)
9,O=S(O)S(=O)(=O)O,6.15% (inactive)
10,Cc1ccc(S(=O)(=O)N2CCN(C)CC2)cc1C(=O)NC1CCCCC1,-5.78% (inactive)
11,OC(CNCCc1ccc(Cl)cc1Cl)COc1ccccc1 (stereo unspecified),2.65% (inactive)
12,CN(C(=O)COc1ccccc1)c1nnc(-c2ccncc2)s1,3.11% (inactive)
13,Cc1cc(C(F)(F)F)n2ncc(-c3ccccc3)c2n1,-2.7% (inactive)
14,CCS(=O)(=O)Nc1ccc(C2=NN(C(C)=O)C(c3cccs3)C2)cc1 (stereo unspecified),12.4% (inactive)
15,CC1CCN(C(=O)c2ccccc2NC(=O)Cc2ccccc2)CC1,13.5% (inactive)
16,COc1cccc2c(C)c(C(=O)O)[nH]c12,-35.1% (active)
17,CN(C)c1nc(=Nc2cccc(Cl)c2)ss1,77% (active)
18,O=C(c1ccc2ccccc2n1)N1CCN(c2ccccc2Cl)CC1,62.1% (active)
19,COc1ccc(Cl)cc1NC(=O)CCS(=O)(=O)c1ccc(Br)cc1,-3.47% (inactive)
20,O=C(NCCNc1ccccc1[N+](=O)[O-])c1ccccc1F,61.5% (active)
21,O=C(Nc1ccc(Cl)cc1)c1cccc(OC(=S)N2CCOCC2)c1,18% (inactive)
22,O=C1CSC(=S)N1c1ccc(O)cc1,-10.4% (inactive)
23,O=C(NCCCN1CCOCC1)c1cc2c(s1)CCC2,33% (inactive)
24,Cc1nc2ccccc2cc1C(=O)N/N=C/c1ccc([N+](=O)[O-])cc1,-4.74% (inactive)

row,Structure (SMILES),inhibition
1,COc1ccc(CCNC(=O)CSc2nnc(CNC(=O)c3cccs3)o2)cc1OC,-18.8% (inactive)
2,C/C(CC(=O)N1CCN(C=O)CC1)=N\NC(=O)c1ccc(Br)cc1,36.4% (inactive)
3,O=C(NNc1ncnc2c1cnn2-c1ccccc1)c1ccco1,35.5% (inactive)
4,CC(=C1C(=O)c2ccccc2C1=O)N1CCN(c2ccccn2)CC1,2.68% (inactive)
5,Cc1nn2c(NCCN(C)C)c3c(nc2c1-c1ccccc1)CCC3,-1.35% (inactive)
6,O=C(Nc1ccccc1)c1ccco1,19.7% (inactive)
7,O=C(Nc1cccc(-n2cnnn2)c1)c1cccnc1,-4.33% (inactive)
8,CC(=O)c1cccc(NC(=O)c2cc(C)nn2-c2ccccc2)c1,30.5% (inactive)
9,c1ccc(Nc2nc(-c3ccncc3)cs2)nc1,75.1% (active)
10,COc1cccc(NC(=O)C/C(C)=N/NC(=O)C2CCCCC2)c1,5.94% (inactive)
11,CCN(CC)S(=O)(=O)c1ccc(NC(=O)CN(c2cccc(F)c2)S(C)(=O)=O)cc1,-12.2% (inactive)
12,Cc1nc2ccc(C(=O)N3CCN(c4ccccc4)CC3)cc2s1,11.9% (inactive)
13,COC1=C(N2CCOCC2)C(=O)c2ccccc2C1=O,-6.31% (inactive)
14,CCOc1ccc(C(O)Cc2nc3ccccc3n2C)cc1 (stereo unspecified),61.7% (active)
15,Cc1nc(N2CCN(c3ccccn3)CC2)c2c(C)c(C(=O)Nc3ccc(F)cc3)sc2n1,-7.13% (inactive)
16,CC(NC(=O)C(=O)NN=C1CCC(C(C)(C)C)CC1)c1ccccc1 (stereo unspecified),-9.73% (inactive)
17,Cn1c(COc2ccc(Cl)cc2)nc2ccccc2c1=O,46% (active)
18,CC(C)c1cc(C(=O)O)n[nH]1,15.7% (inactive)
19,COCCCNC(=S)NNC(=O)C(O)(c1ccccc1)c1ccccc1,-12.4% (inactive)
20,COc1ccc(/C=C(/NC(=O)c2ccccc2)C(=O)Nc2cccc(C(=O)O)c2)cc1,-15.3% (inactive)
21,COc1ccc2c(c1)C(=C(C#N)C#N)C(=O)N2CCc1ccccc1,6.44% (inactive)
22,Nc1ccccc1Sc1ccc(C(F)(F)F)cc1[N+](=O)[O-],-8.21% (inactive)
23,CCN(C(=O)COC(=O)c1cc(NS(=O)(=O)c2ccc(Cl)c([N+](=O)[O-])c2)ccc1O)C1CCCCC1,-7.83% (inactive)
24,COc1ccc(CN2C(=O)C(C)S/C2=N/N=C/c2ccco2)cc1 (stereo unspecified),137% (active)

row,Structure (SMILES),inhibition
1,COCCNc1nc(N)c([N+](=O)[O-])c(N2CCCCCC2)n1,6.83% (inactive)
2,COc1ccc(Cc2nnc(SC)[nH]c2=O)cc1,-10.4% (inactive)
3,Cc1n[nH]c(=O)c2c1nnn2Cc1ccc(F)cc1,14.5% (inactive)
4,COc1ccc(/C=C2\SC(=S)N(CCC(=O)Nc3cccc(C(=O)O)c3)C2=O)cc1OC,2.9% (inactive)
5,Cc1ccc(C2CC2C(=O)NN)cc1 (stereo unspecified),-15.4% (inactive)
6,CCC(C)N1CC(=O)N2Cc3[nH]c4ccccc4c3C[C@H]2C1=O (stereo partly specified),-5.65% (inactive)
7,COc1cc(C)c(C)cc1S(=O)(=O)N1CCCc2ccccc21,16.5% (inactive)
8,O=C(Nc1ccc(S(=O)(=O)NCC2CCCO2)cc1)c1ccc(F)cc1 (stereo unspecified),-1.55% (inactive)
9,CCCCSCCCNC(=O)C1CCC(CNS(=O)(=O)c2ccc(NC(C)=O)cc2)CC1 (stereo unspecified),-4.92% (inactive)
10,Cc1sc2ncn(CC(=O)NCCCC(=O)N3CCN(c4ccccc4F)CC3)c(=O)c2c1C,-6.47% (inactive)
11,COc1ccccc1C(=O)CSc1cccc[n+]1[O-],-1.48% (inactive)
12,Oc1ccccc1-c1cc(-c2ccc(Cl)cc2)n[nH]1,151% (active)
13,CCOC(=O)c1ccccc1NS(=O)(=O)c1c(C)nc2sccn2c1=O,-9.62% (inactive)
14,Cc1sc2nc(SCC(N)=O)n(C)c(=O)c2c1C,8.03% (inactive)
15,CCCN1C2=C(C(=O)CCC2)C(c2ccc(O)c(Br)c2)C2=C1CCCC2=O,6.12% (inactive)
16,COc1ccc(Cn2c(-c3ccc(Cl)cc3)c[n+]3ccccc23)cc1,96.6% (active)
17,Cc1ccc(-c2ccc(/C=C(\C#N)C(N)=S)o2)c([N+](=O)[O-])c1,19.2% (active)
18,O=c1[nH]c(CSc2ccccc2)nc2c1oc1ccccc12,12.7% (inactive)
19,CC(=O)c1ccc(NC(=S)NC(=O)CC(C)C)cc1,26.8% (active)
20,Cn1c(=O)c2c(SCC(=O)NCC3CCCO3)nc(CC(C)(C)C)nc2n(C)c1=O (stereo unspecified),-7.65% (inactive)
21,Cn1c(/C(C#N)=C2/CCCCCN2)nc2ccccc21,9.28% (inactive)
22,COC(=O)c1ccc(/C=C2/C(=O)Oc3ccccc32)cc1,-14% (inactive)
23,O=C(NC(=S)Nc1ccc(Cl)cc1Cl)C1CC1,97.9% (active)
24,O=C(COc1ccc(Cl)cc1)NCCSc1ccccc1,-8.84% (inactive)

row,Structure (SMILES),inhibition
1,O=S(=O)(c1cccc(S(=O)(=O)N2CCC(n3nnc4ccccc43)CC2)c1)N1CCCCC1,-25.2% (inactive)
2,O=C(O)c1cc(S(=O)(=O)N(Cc2ccccc2)c2cccc(C(F)(F)F)c2)ccc1Cl,-2.31% (inactive)
3,O=C(c1ccc(Cl)cc1)c1cnc(Nc2ccccc2)s1,25.6% (inactive)
4,Cc1cccc(OC(C)C(=O)N2CCc3ccccc3C2)c1 (stereo unspecified),-13.5% (inactive)
5,CCCc1c(C(=O)Nc2ccc(F)cc2)cnn1-c1ccccc1,58.3% (active)
6,CC[C@]1(c2ccccc2OC)C(=O)N(C(=O)OC)N1C(=O)OC,35.6% (active)
7,Cc1ccc2c(c1)NCC(C(=O)NC1CCC(C)CC1)O2 (stereo unspecified),64.8% (active)
8,N#C/C(=C(/O)COC(=O)COc1ccc(Cl)cc1)c1nc2ccccc2[nH]1,-6.24% (inactive)
9,Fc1cc(F)c2nc(N3CCOCC3)sc2c1,87.4% (active)
10,NC(=O)Cn1c(=O)oc2ccccc21,18.3% (inactive)
11,Cc1cc(NC(=O)CSc2nnnn2-c2ccc(F)cc2)no1,24.2% (inactive)
12,Cc1ccc(NC(=O)NC(=O)CSc2nnc(-c3ccc(OC(F)F)cc3)n2N)c(C)c1,12.9% (inactive)
13,O=C(N/N=C/c1c(Cl)[nH]c2ccccc12)c1sc2ccccc2c1Cl,-0.233% (inactive)
14,CCc1ccc(C(=O)NN=C2CCCCCC2)s1,50.4% (active)
15,COC(=O)C1CCCCN1C(=O)c1ccc(OC2CCN(C(C)=O)CC2)c(OC)c1 (stereo unspecified),20.4% (inactive)
16,O=C(CN1CCN(c2ccc(O)cc2)CC1)Nc1ccc(-c2ccccc2)cc1,2.35% (inactive)
17,COc1cccc(C(=O)Nc2ccc(N3CCN(C(=O)c4ccco4)CC3)cc2)c1,2.21% (inactive)
18,CCCN1CCC(=O)N(C(CSc2ccc(OC)cc2)Cc2ccccc2)CC1 (stereo unspecified),-5.53% (inactive)
19,COc1ccc(-c2nnc(NC(=O)CS(=O)(=O)c3ccc(Cl)cc3)o2)c(OC)c1,3.54% (inactive)
20,Cc1cccc([C@@H]2[C@@H]3C(=O)N(C)C(=O)[C@@H]3[C@@H]3C(=O)Nc4ccccc4C(=O)N23)c1,-2.83% (inactive)
21,Cc1cccc(C(=O)Nc2ccc(CC(=O)O)cc2)c1,18.5% (inactive)
22,CN(C(=O)CN1C(=O)S/C(=C\c2ccccc2F)C1=O)C1CCS(=O)(=O)C1 (stereo unspecified),-0.834% (inactive)
23,CCCCc1ccc(NC(=S)N2CCCC(CO)C2)cc1 (stereo unspecified),87.2% (active)
24,O=C(NCCc1csc(-c2ccccc2)n1)c1ccccc1F,40.5% (inactive)
